Assay results taken from PubChem BioAssay (NCI).
The panel holds about 83,000 compounds, 20% with a hit somewhere; the sample as a whole holds those more often.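 Negative percent growth values reflect cell death: -40 means 40% of the cells present at the start died, and -100 means all died.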 Unmarked numbers belong to inactive results. Calls of active or inactive are those of the source. How the source made its calls: active means growth percent below 10; inactive means the rest.

Each molecule was assayed on 786-0 renal (assay: NCI-60 one-dose screen, 48 h (100 = growth as untreated, 0 = no growth, -100 = all killed)). Conditions: 10 µM unless noted.

Q: For `CC(C)(C)n1cc(-c2ccnc(NCCCNS(=O)(=O)c3cccc(F)c3)c2)c(-c2cccc(O)c2)n1`, which growth is on record?
A: The growth was 29.5%.

Q: `Cc1ccc(N2CCN(C(C)C(N)=O)CC2)cc1` (centres undefined) was tested. Which growth did it give?
A: Its growth is 103%.

Q: `NC(N)=N/N=C/c1ccc(-c2ccc(-c3cc(Cl)cc(Cl)c3)s2)cc1` was tested. Which growth did it give?
A: The growth was -83.5% (active).

Q: Which growth does the source give for `Cc1ccc2nc(-c3cc4c([nH]c5ccccc54)c(-c4ccc(F)c(F)c4)n3)[nH]c2c1` here?
A: The growth was 99.6%.

Q: How did the growth turn out when `CNc1ccc(Br)c2c1C(=O)c1ccccc1C2=O` was run?
A: Its growth is 96.7%.

Q: `O=C(O)c1cn(C2CC2)c2cc(N3CCN(C(=O)/C=C/c4ccc(Cl)cc4)CC3)c(F)cc2c1=O` was tested. Which growth did it give?
A: Its growth is 76.4%.

Q: With `CCC1=CCC[C@@]2(C)CCC[C@@]3(C)CCCC(C)(C)[C@]1([O-])[O+]32` as the molecule, how does the growth read?
A: The growth was 97.9%.

Q: How did the growth turn out when `O=c1[nH]c(-c2ccccc2)nc(CN2CCCCC2)c1O` was run?
A: Its growth is 102%.

Q: Which growth does the source give for `Cc1ccc(Nc2nnc(-c3ccc(Cl)cc3)o2)c(C)c1` here?
A: The growth was 89.3%.

Q: For `O=C(N/N=C/C=C\c1ccccc1)C(=O)N/N=C/C=C/c1ccccc1`, which growth is on record?
A: Its growth is 104%.

Q: With `COc1cc(-c2nc(N=Nc3c(O)[nH]c4ccc(Br)cc34)[nH]c(=O)c2C#N)cc(OC)c1OC` as the molecule, how does the growth read?
A: The growth was 99.8%.

Q: For `O=C(NNC(=O)N1c2ccccc2C=Cc2ccccc21)c1ccc2ccccc2c1`, which growth is on record?
A: Its growth is 96.1%.

Q: For `COc1cccc(-c2nc3sccn3c2-c2ccnc(NCCCNS(=O)(=O)c3ccc(C(F)(F)F)cc3)c2)c1`, which growth is on record?
A: Its growth is 58.6%.

Q: Which growth does the source give for `c1cc(C2=N[C@@H]3c4ccccc4C[C@@H]3O2)nc(C2=N[C@@H]3c4ccccc4C[C@@H]3O2)c1` here?
A: The growth was 98.8%.
